# From PubChem BioAssay (Tox21)
# Values without a mark were called inactive. Inconclusive results are not listed. Entries that show only a call come without a potency. Calls of active or inactive are those of the source. Unless noted, calls follow the shape of the dose curve; as a rule, active = well fitted curve in the direction sought with a large enough effect in the repeat runs; inconclusive = weak or mixed curves; inactive = no such curve, though single readings can be large; an effect the other way counts as inactive or inconclusive.
# How the values were obtained:
# [1] = qHTS assay to identify small molecule agonists of H2AX (AID 1224845; active = well fitted activation curve with a large enough effect in the signal ratio in the repeat runs, not every such curve was filed as active; the % refers to the signal ratio)
# Summary of the method: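 Wild-type CHO-K1 cells plated overnight, then exposed 3 hr at 37C to compounds at 15 concentrations (0.76% DMSO). Lysed, then HTRF anti-pH2AX(S139)-cryptate/anti-H2AX-d2 detection after 24 hr at room temperature; emissions 665 and 620 nm.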
# [2] = qHTS assay to identify small molecule agonists of the hypoxia (HIF-1) signaling pathway (AID 1224846; active = well fitted activation curve with a large enough effect in the signal ratio in the repeat runs, not every such curve was filed as active; the % refers to the signal ratio)
# Summary of the method: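 Measured by blue/green FRET after loading CCF4-AM: beta-lactamase expressed from a hypoxia response element in ME-180 cells. Test agents were delivered in DMSO and left 17 hrs; cells had been plated 5 hrs earlier in low-serum (0.5% dialyzed FBS) medium.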
# [3] = qHTS assay to identify small molecule agonists of H2AX - cell viability counter screen (AID 1224847; calls by dose curve; also: nearly all actives have a fitted effect of over 30% in size; also: potency is read from the fitted curve at half-maximal effect)
# Summary of the method: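 Viability of CHO-K1 (wild type) cells after 3 hr compound exposure was measured by CellTiter-Glo luminescence.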
# [4] = qHTS assay to identify small molecule antagonists of the estrogen related receptor (ERR) signaling pathway from Tox21 library (AID 1224848); also: nearly all actives have a fitted effect of over 50% in size; also: potency is read from the fitted curve at half-maximal effect
# Summary of the method: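 Screening used an ERR reporter line supplied by NTP, exposed for 18 h at 37 C to library compounds delivered in DMSO. Signal was luciferase luminescence developed with ONE-Glo at room temperature for 30 min.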
# [5] = qHTS assay to identify small molecule agonists of the estrogen related receptor (ERR) signaling pathway from Tox21 library (AID 1224849; calls by dose curve; also: nearly all actives have a fitted effect of over 15% in size); conditions: ERR reporter cell line, ONE-Glo luciferase, 18 h; at 92.4 µM (top of the series) unless noted
# Summary of the method: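 We plated ERR reporter cells, waited 6 h, added compounds in DMSO by pin tool and incubated them 18 h at 37 C. ONE-Glo was then added and luminescence read after 30 min.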
# [6] = qHTS RealTime-Glo MT Cell Viability Assay in HepG2 cells - 24 hour (AID 1224867); also: nearly all actives have a fitted effect of over 50% in size
# Summary of the method: (§1)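 Cells + NanoLuc/prosubstrate dispensed (600 cells/well) → 5 h at 37 C/5% CO2 → compounds in DMSO transferred → 40 h incubation at 37 C, luminescence read at 0, 8, 16, 24, 32, 40 h.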
# [7] = qHTS RealTime-Glo MT Cell Viability Assay in HEK293 cells - 32 hour (AID 1224868); also: nearly all actives have a fitted effect of over 50% in size; also: potency is read from the fitted curve at half-maximal effect
# Summary of the method: (§2)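 Tox21 10K qHTS, HEK293, 600 cells/well, RealTime-Glo reagent co-dispensed with cells; 5 h preincubation, compound by pintool, 37 C, luminescence at 0–40 h.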
# [8] = A CellTox Green Cytotoxicity Assay to monitor cytotoxicity in HEK293 cells - 0 hour (AID 1224869); also: nearly all actives have a fitted effect of over 50% in size
# Summary of the method: (§3)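 Each value comes from one timepoint of a single continuous run in which HEK293 cells with CellTox Green were exposed to compound for up to 40 h at 37 C, dye fluorescence rising with cell death.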
# [9] = qHTS RealTime-Glo MT Cell Viability Assay in HepG2 cells - 40 hour (AID 1224870); also: nearly all actives have a fitted effect of over 50% in size
# Summary of the method: (§4)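 HepG2 cells mixed with RealTime-Glo MT reagents (NanoLuc plus cell-permeant prosubstrate) were seeded at 600 cells/well, incubated 5 h at 37 C/5% CO2, then pinned with compounds in DMSO; nonlytic luminescence tracked viability during 40 h treatment.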
# [10] = A CellTox Green Cytotoxicity Assay to monitor cytotoxicity in HEK293 cells - 40 hour (AID 1224871); also: nearly all actives have a fitted effect of over 45% in size
# Summary of the method: as §3
# [11] = qHTS RealTime-Glo MT Cell Viability Assay in HEK293 cells - 16 hour (AID 1224872); also: nearly all actives have a fitted effect of over 50% in size; also: potency is read from the fitted curve at half-maximal effect
# Summary of the method: as §2
# [12] = qHTS RealTime-Glo MT Cell Viability Assay in HepG2 cells - 8 hour (AID 1224873); also: nearly all actives have a fitted effect of over 55% in size
# Summary of the method: as §4
# [13] = qHTS RealTime-Glo MT Cell Viability Assay in HEK293 cells - 40 hour (AID 1224874); conditions: RealTime-Glo luminescence; max response: active compounds read low; also: nearly all actives have a fitted effect of over 50% in size; also: potency is read from the fitted curve at half-maximal effect
# Summary of the method: (§5)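 qHTS format; HEK293 cells with NanoLuc/prosubstrate reagent, 37 C/5% CO2 for 5 h pre-dosing; compounds 23 nL in DMSO; luminescence at each time point reflects viable cells.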
# [14] = A CellTox Green Cytotoxicity Assay to monitor cytotoxicity in HEK293 cells - 24 hour (AID 1224875); also: nearly all actives have a fitted effect of over 45% in size
# Summary of the method: as §3
# [15] = A CellTox Green Cytotoxicity Assay to monitor cytotoxicity in HepG2 cells - 16 hour (AID 1224876); also: nearly all actives have a fitted effect of over 45% in size
# Summary of the method: (§6)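 Continuous culture of HepG2 cells with a membrane-impermeant DNA dye; rising fluorescence marks dead cells. Compound exposure lasted up to 40 h at 37 C, with reads every 8 h from 0 h.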
# [16] = qHTS RealTime-Glo MT Cell Viability Assay in HepG2 cells - 32 hour (AID 1224877); also: nearly all actives have a fitted effect of over 55% in size
# Summary of the method: as §1
# [17] = A CellTox Green Cytotoxicity Assay to monitor cytotoxicity in HepG2 cells - 24 hour (AID 1224878); also: nearly all actives have a fitted effect of over 45% in size
# Summary of the method: as §6
# [18] = A CellTox Green Cytotoxicity Assay to monitor cytotoxicity in HepG2 cells - 40 hour (AID 1224879); also: nearly all actives have a fitted effect of over 40% in size; also: potency is read from the fitted curve at half-maximal effect
# Summary of the method: as §6
# [19] = qHTS RealTime-Glo MT Cell Viability Assay in HEK293 cells - 0 hour (AID 1224880)
# Summary of the method: as §5
# [20] = A CellTox Green Cytotoxicity Assay to monitor cytotoxicity in HEK293 cells - 32 hour (AID 1224881); also: nearly all actives have a fitted effect of over 40% in size
# Summary of the method: as §3
smiles,measurement,setting,value
Cc1ccc(C(=O)Cl)cc1,Potency,[1],inactive
same,outcome,[2],inactive
same,Potency,[3],inactive
same,Potency,[4],inactive
same,"activity change, positive = activation",[5],7.48%
same,Potency,[6],inactive
same,Potency,[7],inactive
same,Potency,[8],inactive
same,Potency,[9],inactive
same,Potency,[10],inactive
same,Potency,[11],inactive
same,Potency,[12],inactive
same,max response,[13],-5.57%
same,Potency,[14],inactive
same,Potency,[15],inactive
same,Potency,[16],inactive
same,Potency,[17],inactive
same,Potency,[18],inactive
same,Potency,[19],inactive
same,Potency,[20],inactive
CC(C)(C)c1cc([N+](=O)[O-])cc(C(C)(C)C)c1O,Potency,[1],inactive
same,outcome,[2],inactive
same,Potency,[3],50.5 µM (active)
same,Potency,[4],2.73 µM (active)
same,"activity change, positive = activation",[5],-56.9%
same,Potency,[6],inactive
same,Potency,[7],6.92 µM (active)
same,Potency,[8],inactive
same,Potency,[9],inactive
same,Potency,[13],6.92 µM (active)
same,Potency,[15],inactive
same,Potency,[19],inactive
same,Potency,[20],inactive
Cc1cc(C)cc(OP(=O)(Oc2cc(C)cc(C)c2)Oc2cc(C)cc(C)c2)c1,Potency,[1],inactive
same,outcome,[2],inactive
same,Potency,[3],inactive
same,Potency,[4],inactive
same,"activity change, positive = activation",[5],0.886%
same,Potency,[6],inactive
same,Potency,[7],inactive
same,Potency,[9],inactive
same,Potency,[10],inactive
same,Potency,[11],inactive
same,Potency,[12],inactive
same,max response,[13],-16.9%
same,Potency,[14],inactive
same,Potency,[15],inactive
same,Potency,[16],inactive
same,Potency,[18],inactive
same,Potency,[19],inactive
same,Potency,[20],inactive
CC(C)(C)C(O)/C(=C\c1ccc(Cl)cc1Cl)n1cncn1 (centres undefined),Potency,[1],inactive
same,outcome,[2],inactive
same,Potency,[3],122 µM (active)
same,Potency,[4],33 µM (active)
same,"activity change, positive = activation",[5],-63.4%
same,Potency,[7],29.7 µM (active)
same,Potency,[8],inactive
same,Potency,[11],29.7 µM (active)
same,Potency,[13],26.5 µM (active)
same,Potency,[18],52.8 µM (active)
same,Potency,[19],inactive
C=COCCCl,Potency,[1],inactive
same,outcome,[2],inactive
same,Potency,[3],inactive
same,Potency,[4],inactive
same,"activity change, positive = activation",[5],14.7%
same,Potency,[6],inactive
same,Potency,[7],inactive
same,Potency,[9],inactive
same,Potency,[10],inactive
same,Potency,[11],inactive
same,Potency,[12],inactive
same,Potency,[14],inactive
same,Potency,[15],inactive
same,Potency,[16],inactive
same,Potency,[17],inactive
same,Potency,[18],inactive
same,Potency,[19],inactive
same,Potency,[20],inactive
CC(C)C(=O)Cl,Potency,[1],inactive
same,outcome,[2],inactive
same,Potency,[3],inactive
same,Potency,[4],inactive
same,"activity change, positive = activation",[5],-0.166%
same,Potency,[6],inactive
same,Potency,[7],inactive
same,Potency,[8],inactive
same,Potency,[9],inactive
same,Potency,[10],inactive
same,Potency,[11],inactive
same,Potency,[12],inactive
same,max response,[13],0.629%
same,Potency,[14],inactive
same,Potency,[15],inactive
same,Potency,[16],inactive
same,Potency,[18],inactive
same,Potency,[19],inactive
same,Potency,[20],inactive
CCc1ccccc1C,Potency,[1],inactive
same,outcome,[2],inactive
same,Potency,[3],inactive
same,Potency,[4],inactive
same,"activity change, positive = activation",[5],0.837%
same,Potency,[6],inactive
same,Potency,[7],inactive
same,Potency,[8],inactive
same,Potency,[9],inactive
same,Potency,[10],inactive
same,Potency,[11],inactive
same,Potency,[12],inactive
same,max response,[13],0.859%
same,Potency,[14],inactive
same,Potency,[15],inactive
same,Potency,[16],inactive
same,Potency,[17],inactive
same,Potency,[18],inactive
same,Potency,[19],inactive
same,Potency,[20],inactive
